Reference: PubChem BioAssay AID1159580 (chemical genetic matrix, 2015)
Where “and” joins values, the source holds several entries; their conditions need not be identical. Identical values can stand only once. The campaign covered roughly 5,500 compounds. About 2,000 (36%) were called active. Roughly 18% stayed inconclusive and do not appear here. No stated cut-off is given here; in the data, active means normalized growth mostly below about 0.91 (no sharp cut-off); inconclusive means no clear call, values can overlap the other calls; inactive means mostly above about 0.92. Some of the results follow.

Experiment: chemical genetic growth profiling, strain panel (AID 1159580);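 further: tested at 20 µM; growth read once vehicle control cultures reached saturation at 30 °C; 1 = growth at the plate median or of vehicle wells; lower values mean less growth of the strain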
Details: growth OD

Measured: normalized growth

C[N+]1(CCCCC[N+]2(C)CCCC2)CCCC1
inactive: S. cerevisiae deletion strains, locus YJR043C, strain POL32, hits give low values 1.01 | S. cerevisiae deletion strains, locus YJR075W, strain HOC1, hits give low values 1.02 and 0.994 | S. cerevisiae deletion strains, locus YKL009W, strain mrt4, hits give low values 1.04 | S. cerevisiae deletion strains, locus YKL068W, hits give low values 1.01 | S. cerevisiae deletion strains, locus YKL085W, strain MDH1 (second series), hits give low values 1.01 | S. cerevisiae deletion strains, locus YKL085W, strain MDH1, hits give low values 1.01 | S. cerevisiae deletion strains, locus YKL160W, strain elf1, hits give low values 1.01 | S. cerevisiae deletion strains, locus YKL190W, strain CNB1, hits give low values 1.01 | S. cerevisiae deletion strains, locus YKR001C, strain vps1, hits give low values 1.01 | S. cerevisiae deletion strains, locus YKR026C, strain gcn3, hits give low values 1 | S. cerevisiae deletion strains, locus YKR091W, strain srl3, hits give low values 1 | S. cerevisiae deletion strains, locus YLL001W, strain dnm1, hits give low values 1 | S. cerevisiae deletion strains, locus YLL026W, hits give low values 0.992 | S. cerevisiae deletion strains, locus YLL041C, strain sdh2, hits give low values 0.999 | S. cerevisiae deletion strains, locus YLR027C, strain aat2, hits give low values 0.992 | S. cerevisiae deletion strains, locus YLR039C, strain RIC1, hits give low values 1.02 | S. cerevisiae deletion strains, locus YLR058C, strain SHM2, hits give low values 1.01 | S. cerevisiae deletion strains, locus YLR102C, strain apc9, hits give low values 1.02 | S. cerevisiae deletion strains, locus YLR221C, strain rsa3, hits give low values 1 | S. cerevisiae deletion strains, locus YLR258W, strain gsy2, hits give low values 0.998 | S. cerevisiae deletion strains, locus YLR262C, strain YPT6 (second series), hits give low values 1.03 | S. cerevisiae deletion strains, locus YLR262C, strain YPT6, hits give low values 1.03 | S. cerevisiae deletion strains, locus YLR268W, strain sec22, hits give low values 1.03 | S. cerevisiae deletion strains, locus YLR320W, strain mms22, hits give low values 0.993 | S. cerevisiae deletion strains, locus YLR330W, strain CHS5, hits give low values 1 | S. cerevisiae deletion strains, locus YLR342W, strain FKS1 (second series), hits give low values 1.01 | S. cerevisiae deletion strains, locus YLR342W, strain FKS1, hits give low values 0.995 | S. cerevisiae deletion strains, locus YLR357W, strain rsc2, hits give low values 0.963 | S. cerevisiae deletion strains, locus YLR370C, strain arc18, hits give low values 1 | S. cerevisiae deletion strains, locus YLR371W, strain rom2, hits give low values 1.03 | S. cerevisiae deletion strains, locus YLR384C, strain iki3, hits give low values 0.992 | S. cerevisiae deletion strains, locus YLR418C, strain cdc73, hits give low values 1.02 | S. cerevisiae deletion strains, locus YML016C, strain PPZ1, hits give low values 1.01 | S. cerevisiae deletion strains, locus YML032C, strain rad52, hits give low values 1.03 | S. cerevisiae deletion strains, locus YML120C, strain ndi1, hits give low values 0.99 | S. cerevisiae deletion strains, locus YML124C, strain tub3, hits give low values 1.02 | S. cerevisiae deletion strains, locus YMR058W, strain fet3, hits give low values 0.999 | S. cerevisiae deletion strains, locus YMR078C, strain ctf18, hits give low values 1.03 | S. cerevisiae deletion strains, locus YMR125W, strain sto1, hits give low values 0.979 | S. cerevisiae deletion strains, locus YMR129W, hits give low values 0.999 | S. cerevisiae deletion strains, locus YMR205C, strain PFK2, hits give low values 1.01 | S. cerevisiae deletion strains, locus YMR223W, strain ubp8, hits give low values 1 | S. cerevisiae deletion strains, locus YMR231W, strain pep5, hits give low values 0.993 | S. cerevisiae deletion strains, locus YMR263W, strain SAP30, hits give low values 1.01 | S. cerevisiae deletion strains, locus YMR307W, strain GAS1, hits give low values 1 and 1.02 | S. cerevisiae deletion strains, locus YNL067W, strain RPL9B, hits give low values 1.02 | S. cerevisiae deletion strains, locus YNL071W, strain lat1, hits give low values 0.997 | S. cerevisiae deletion strains, locus YNL128W, strain TEP1, hits give low values 1.01 | S. cerevisiae deletion strains, locus YNL153C, strain GIM3, hits give low values 1.01 and 1.02 | S. cerevisiae deletion strains, locus YNL175C, strain NOP13, hits give low values 0.993 | S. cerevisiae deletion strains, locus YNL197C, strain WHI3, hits give low values 0.982 | S. cerevisiae deletion strains, locus YNL209W, strain ssb2, hits give low values 0.995 | S. cerevisiae deletion strains, locus YNL224C, strain SQS1, hits give low values 0.988 | S. cerevisiae deletion strains, locus YNL233W, strain BNI4, hits give low values 1.01 | S. cerevisiae deletion strains, locus YNL248C, strain rpa49, hits give low values 0.996 | S. cerevisiae deletion strains, locus YNL250W, strain rad50, hits give low values 1.02 | S. cerevisiae deletion strains, locus YNL271C, strain bni1, hits give low values 1.01 | S. cerevisiae deletion strains, locus YNL298W, strain CLA4, hits give low values 1.02 | S. cerevisiae deletion strains, locus YNL307C, strain MCK1, hits give low values 1.03 | S. cerevisiae deletion strains, locus YNL322C, strain KRE1 (second series), hits give low values 0.998 | S. cerevisiae deletion strains, locus YNL322C, strain KRE1, hits give low values 1 | S. cerevisiae deletion strains, locus YNR049C, strain mso1, hits give low values 0.994 | S. cerevisiae deletion strains, locus YNR052C, strain pop2, hits give low values 1.02 | S. cerevisiae deletion strains, locus YOL006C, strain TOP1, hits give low values 1.04 | S. cerevisiae deletion strains, locus YOL012C, strain htz1 1.04 | S. cerevisiae deletion strains, locus YOL147C, strain pex11, hits give low values 1.02 | S. cerevisiae deletion strains, locus YOR001W, strain rrp6, hits give low values 0.995 | S. cerevisiae deletion strains, locus YOR061W, strain CKA2, hits give low values 1.01 | S. cerevisiae deletion strains, locus YOR069W, strain VPS5, hits give low values 1 | S. cerevisiae deletion strains, locus YOR070C, strain gyp1, hits give low values 0.998 | S. cerevisiae deletion strains, locus YOR080W, strain dia2, hits give low values 0.987 | S. cerevisiae deletion strains, locus YOR083W, strain WHI5 (second series), hits give low values 1.01 | S. cerevisiae deletion strains, locus YOR083W, strain WHI5, hits give low values 0.993 | S. cerevisiae deletion strains, locus YOR106W, strain vam3, hits give low values 1.01 | S. cerevisiae deletion strains, locus YOR136W, strain idh2, hits give low values 1.01 | S. cerevisiae deletion strains, locus YOR144C, strain elg1, hits give low values 1.02 | S. cerevisiae deletion strains, locus YOR184W, strain ser1, hits give low values 1.03 | S. cerevisiae deletion strains, locus YOR265W, strain rbl2, hits give low values 0.994 | S. cerevisiae deletion strains, locus YOR270C, strain vph1, hits give low values 1.02 | S. cerevisiae deletion strains, locus YOR290C, strain snf2, hits give low values 0.996 | S. cerevisiae deletion strains, locus YOR316C, strain cot1, hits give low values 1.01 | S. cerevisiae deletion strains, locus YPL051W, strain arl3, hits give low values 0.999 | S. cerevisiae deletion strains, locus YPL055C, strain LGE1, hits give low values 1.03 | S. cerevisiae deletion strains, locus YPL078C, strain atp4, hits give low values 0.997 | S. cerevisiae deletion strains, locus YPL106C, strain sse1, hits give low values 0.985 | S. cerevisiae deletion strains, locus YPL240C, strain hsp82, hits give low values 0.982 | S. cerevisiae deletion strains, locus YPL241C, strain CIN2, hits give low values 1.01 and 0.991 | S. cerevisiae deletion strains, locus YPR119W, strain clb2, hits give low values 1.02 | S. cerevisiae deletion strains, locus YPR141C, strain kar3, hits give low values 1.01 | S. cerevisiae deletion strains, locus YPR163C, strain tif3, hits give low values 1.02 | S. cerevisiae deletion strains, locus YPR167C, strain met16, hits give low values 1.01 | S. cerevisiae deletion strains, strain wtn01, hits give low values 1.01 | S. cerevisiae strains, strain wild type, hits give low values 1.01
